The record followed here is PubChem BioAssay.

Test [1] can be described thus: antimalarial activity against Dd2 strain (AID 2302;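 active = growth inhibition above 50% at the single 2 µM test dose, taken to imply half-maximal potency below 2 µM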;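 also: 0% = DMSO untreated growth and 100% = chloroquine plus artemisinin killed control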). Conditions: P. falciparum Dd2 in RBCs, LDH growth readout, 72 h; at 2 µM; hits give high values.
Test [2] can be described thus: HepG2 cytotoxicity, primary screen, cytotoxicity control for P. falciparum antimalarial project, cell-based, ATP luminescence (AID 2303;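 active = inhibition above 50%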;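 also: 0% = DMSO wells and 100% = digitonin-killed cells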). Conditions: HepG2 viability, 24-48 h, at 10 µM, hits give high values.
Test [3] has as its target L-lactate dehydrogenase (Plasmodium falciparum (isolate CDC / Honduras)) (UniProt Q27743). In words: PfLDH activity inhibition – cell lysate, 3D7 strain, counter-screen for P. falciparum growth inhibition project (AID 2304).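 Also: 0% = vehicle and 100% = reference inhibitor.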 Conditions: P. falciparum 3D7 crude extract, LDH APAD/NBT absorbance; at 2 µM; hits give high values.
A short description of test [4]: inhibition of 3D7 malaria parasite growth – strain 3D7 (AID 2306).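 Also: 0% = DMSO wells and 100% = chloroquine plus artemisinin control wells.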 Conditions: P. falciparum 3D7 erythrocytic growth, LDH absorbance, 72 h; at 2 µM; hits give high values.
Test [5] concerns the target Calcium-dependent protein kinase 1 (Plasmodium falciparum (isolate 3D7)) (UniProt P62344). In words: PfCDPK1 kinase inhibitors, biochemical, TCAMS library (AID 1159585; cut-off not given, nearly all actives have IC50 up to about 0.98 µM;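 also: inhibitors leave more ATP so luminescence rises with inhibition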). Conditions: recombinant PfCDPK1, Kinase-Glo ATP depletion luminescence.
Test [6] addresses Plasmodium falciparum protein kinase 6 (PK6, PF3D7_1337100) (UniProt Q8IDW1). In words: PfPK6 kinase inhibitors, biochemical, TCAMS library (AID 1159586). Conditions: recombinant PfPK6, Kinase-Glo ATP depletion luminescence.
The target of test [7] is Protein kinase 7 (PK7), Plasmodium falciparum 3D7 (PF3D7_0213400) (UniProt Q7YTF7). In words: inhibition of Plasmodium PK7 catalytic activity – biochemical, TCAMS antimalarial set, Kinase-Glo luminescence (AID 1159587). Conditions: recombinant PfPK7, Kinase-Glo ATP depletion luminescence.
Protein kinase 7 (PK7), Plasmodium falciparum 3D7 (PF3D7_0213400), sequence (Q7YTF7 1-343): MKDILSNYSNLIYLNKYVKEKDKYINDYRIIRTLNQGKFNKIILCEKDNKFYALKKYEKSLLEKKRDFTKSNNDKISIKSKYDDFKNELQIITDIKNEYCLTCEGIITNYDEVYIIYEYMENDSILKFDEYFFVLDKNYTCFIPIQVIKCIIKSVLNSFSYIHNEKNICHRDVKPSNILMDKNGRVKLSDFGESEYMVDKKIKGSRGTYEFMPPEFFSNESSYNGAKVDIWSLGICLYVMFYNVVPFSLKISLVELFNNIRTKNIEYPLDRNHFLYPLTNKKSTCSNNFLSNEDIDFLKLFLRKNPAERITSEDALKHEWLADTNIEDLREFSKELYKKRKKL
For test [8], the target named is Calcium-dependent protein kinase 4 (Plasmodium falciparum (isolate 3D7)) (UniProt Q8IBS5). In words: PfCDPK4 kinase inhibitors, biochemical, TCAMS library (AID 1159588; cut-off not given, nearly all actives have IC50 up to about 0.91 µM). The note with it: recombinant PfCDPK4, Kinase-Glo ATP depletion luminescence.
Calcium-dependent protein kinase 4 (Plasmodium falciparum (isolate 3D7)), sequence (Q8IBS5 whole entry, looked up): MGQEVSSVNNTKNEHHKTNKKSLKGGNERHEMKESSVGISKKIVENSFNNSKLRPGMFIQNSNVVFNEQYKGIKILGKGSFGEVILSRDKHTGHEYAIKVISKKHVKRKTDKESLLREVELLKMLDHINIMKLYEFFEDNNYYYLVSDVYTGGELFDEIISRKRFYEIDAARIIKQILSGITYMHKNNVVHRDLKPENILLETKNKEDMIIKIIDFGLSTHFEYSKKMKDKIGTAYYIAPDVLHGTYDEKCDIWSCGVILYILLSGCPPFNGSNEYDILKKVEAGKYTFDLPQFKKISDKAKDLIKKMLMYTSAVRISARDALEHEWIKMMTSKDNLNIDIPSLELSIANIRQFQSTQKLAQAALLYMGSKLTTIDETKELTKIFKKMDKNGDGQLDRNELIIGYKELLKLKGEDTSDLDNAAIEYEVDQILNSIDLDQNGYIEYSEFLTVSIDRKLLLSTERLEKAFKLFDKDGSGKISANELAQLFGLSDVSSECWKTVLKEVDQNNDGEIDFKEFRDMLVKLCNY

Unmarked numbers belong to inactive results. For some of these results: Measured potencies and affinities stand elsewhere. The source made the active and inactive calls. Unless noted, no rule for the calls is given here.

L-lactate dehydrogenase (Plasmodium falciparum (isolate CDC / Honduras)), sequence (Q27743 whole entry, looked up): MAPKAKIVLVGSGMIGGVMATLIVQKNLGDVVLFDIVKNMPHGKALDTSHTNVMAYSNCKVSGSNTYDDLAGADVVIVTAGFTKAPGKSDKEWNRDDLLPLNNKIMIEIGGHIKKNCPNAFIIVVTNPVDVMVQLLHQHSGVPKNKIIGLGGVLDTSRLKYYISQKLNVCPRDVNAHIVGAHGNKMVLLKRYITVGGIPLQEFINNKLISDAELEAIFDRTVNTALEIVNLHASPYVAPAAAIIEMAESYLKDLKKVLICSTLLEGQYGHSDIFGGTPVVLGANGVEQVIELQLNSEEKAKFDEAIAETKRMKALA
Calcium-dependent protein kinase 1 (Plasmodium falciparum (isolate 3D7)), sequence (P62344 whole entry, looked up): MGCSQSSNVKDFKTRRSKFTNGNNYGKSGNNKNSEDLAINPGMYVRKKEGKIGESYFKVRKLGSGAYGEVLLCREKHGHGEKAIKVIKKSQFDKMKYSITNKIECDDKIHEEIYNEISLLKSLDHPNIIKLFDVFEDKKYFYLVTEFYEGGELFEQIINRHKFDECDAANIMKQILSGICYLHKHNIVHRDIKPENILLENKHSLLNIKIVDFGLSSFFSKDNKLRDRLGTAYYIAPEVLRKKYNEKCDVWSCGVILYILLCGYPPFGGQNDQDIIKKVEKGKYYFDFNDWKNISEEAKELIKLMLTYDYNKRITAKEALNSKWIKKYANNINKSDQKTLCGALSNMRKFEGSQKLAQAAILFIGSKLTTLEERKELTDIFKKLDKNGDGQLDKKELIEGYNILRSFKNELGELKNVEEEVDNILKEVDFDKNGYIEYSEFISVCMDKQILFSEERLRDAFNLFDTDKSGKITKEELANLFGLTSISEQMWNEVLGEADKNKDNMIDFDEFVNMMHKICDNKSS
Plasmodium falciparum protein kinase 6 (PK6, PF3D7_1337100), sequence (Q8IDW1 1-305): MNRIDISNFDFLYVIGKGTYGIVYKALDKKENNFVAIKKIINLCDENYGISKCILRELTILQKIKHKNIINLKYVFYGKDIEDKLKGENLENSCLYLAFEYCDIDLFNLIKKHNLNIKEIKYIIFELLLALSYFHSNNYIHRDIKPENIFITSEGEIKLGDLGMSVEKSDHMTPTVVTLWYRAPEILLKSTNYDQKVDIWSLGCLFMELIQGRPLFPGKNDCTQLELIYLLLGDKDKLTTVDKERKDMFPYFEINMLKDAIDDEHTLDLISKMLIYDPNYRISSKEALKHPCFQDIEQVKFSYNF

Take `CCn1c(Cc2ccccc2)nnc1SCC(=O)N1c2ccccc2Sc2ccccc21`: the values for the growth inhibition in test [1] and in test [4] were 96% (active) and 99% (active), respectively. In addition, the inhibition was -8% in test [2] and -1% in test [3]. Moreover, the result in test [5], in test [6], in test [7] and in test [8] was inactive.

For the compound `Cc1cc(OCC2CCN(c3ncc(C(=O)NC4CC4)cc3Cl)CC2)ccc1F`, the growth inhibition in test [1] and in test [4] was 96% (active) throughout. Besides, the inhibition was 16% in test [2] and 5% in test [3]. Moreover, the outcome in test [5], in test [6], in test [7] and in test [8] was inactive.

Take `N#Cc1ccc2c(c1)CN(CCC1CCC(NC(=O)c3cc4ccccc4cc3N)CC1)CC2` (stereo not given): the results for the growth inhibition in test [1] and in test [4] were 52% (active) and 80% (active), respectively. Moreover, the values for the inhibition in test [2] and in test [3] were 5% and -8%, respectively. In addition, the result in test [5], in test [6], in test [7] and in test [8] was inactive.

For the compound `CC(C)(C)CC(=O)Nc1ccc(Nc2cc(-c3ccncc3)cc3ncc(C(N)=O)cc23)cc1`, the results for the growth inhibition in test [1] and in test [4] were 85% (active) and 97% (active), respectively. In addition, the inhibition in test [2] is 5%; in test [3], 7%. Further, the outcome in test [5], in test [6], in test [7] and in test [8] was inactive.

As for `CO/C(=C\C=C\c1cc2cc(Cl)c(Cl)cc2[nH]1)C(=O)NC1C[C@@H](C)N(C)[C@@H](C)C1` (stereo not given in full), the figures for the growth inhibition in test [1] and in test [4] were 57% (active) and 97% (active), respectively. Moreover, the inhibition is 64% (active) in test [2] and 1% in test [3]. The result in test [5], in test [6], in test [7] and in test [8] was inactive.

Turning to `Oc1ccc(CCNc2nc(NCCCOc3ccccc3-c3cccc(C(F)(F)F)c3)nc(N3CCNCC3)n2)cc1`, the growth inhibition is 5% in test [1] and 93% (active) in test [4]. Also, the inhibition was 24% in test [2] and -1% in test [3]. The outcome in test [5], in test [6], in test [7] and in test [8] was inactive.

For the compound `COc1ccc(Nc2ccnc3cc(Cl)ccc23)cc1OC`, the figures for the growth inhibition in test [1] and in test [4] were 91% (active) and 104% (active), respectively. For the same compound, the inhibition in test [2] was 36%; in test [3] it was 3%. The result in test [5], in test [6], in test [7] and in test [8] was inactive.

On to `Cc1ccc(NC(=O)c2ccc(Cl)c(Cl)c2)cc1-c1ccc(C(=O)Nc2ccncc2)cc1`, for which the growth inhibition in test [1] is 79% (active); in test [4], 99% (active). The inhibition in test [2] is 39%; in test [3], -3%. The result in test [5], in test [6], in test [7] and in test [8] was inactive.

As to `CCNc1cc(C(=O)N[C@@H](Cc2ccccc2)[C@H](O)CN[C@H](C)C(C)(C)C)cc(N2CCCCS2(=O)=O)c1`, the growth inhibition in test [1] is 41%; in test [4], 95% (active). For the same compound, the inhibition is 4% in test [2] and -2% in test [3]. Besides, the outcome in test [5], in test [6], in test [7] and in test [8] was inactive.

As for `OC(CN1CCN(C2CCCCC2)CC1)Cn1c2ccccc2c2cc(Br)ccc21` (stereo not given), the results for the growth inhibition in test [1] and in test [4] were 89% (active) and 97% (active), respectively. For the same compound, the inhibition is 14% in test [2] and -2% in test [3]. Moreover, the outcome in test [5], in test [6], in test [7] and in test [8] was inactive.

Take `C[C@@H]1CCC[C@H](C)N1C[C@@H](O)CNS(=O)(=O)c1cccc(C(F)(F)F)c1`: the growth inhibition was 2% in test [1] and 99% (active) in test [4]. The figures for the inhibition in test [2] and in test [3] were 4% and -4%, respectively. The result in test [5], in test [6], in test [7] and in test [8] was inactive.

Consider `CN(Cc1ccc(-c2ccc(C(F)(F)F)cc2)cc1)C(=O)Cn1c(CCc2cccc(F)c2F)cc(=O)c2ccc(OCC3CCCN3C)cc21` (stereo not given), for which the values for the growth inhibition in test [1] and in test [4] were 37% and 87% (active), respectively. For the same compound, the inhibition in test [2] is 100% (active); in test [3] it was -6%. For the same compound, the result in test [5], in test [6], in test [7] and in test [8] was inactive.

`c1ccc2[nH]c(-c3ccc(-c4ccc(CN5CCN(c6ccncc6)CC5)cc4)cc3)nc2c1`: the figures for the growth inhibition in test [1] and in test [4] were 100% (active) and 101% (active), respectively. Besides, the inhibition is 48% in test [2] and -3% in test [3]. The result in test [5], in test [6], in test [7] and in test [8] was inactive.

As for `CC(C)(C)[C@@H](Nc1ccc(C#N)c2ccccc12)C(=O)NC1(Cc2ccc(O)c(Br)c2)CCCC1`, the growth inhibition in test [1] is 16%; in test [4], 84% (active). For the same compound, the inhibition in test [2] was 2%; in test [3] it was -2%. Moreover, the result in test [5], in test [6], in test [7] and in test [8] was inactive.

Take `CCCCCn1c(Sc2ccc(C#N)c([N+](=O)[O-])c2)nnc1-c1cccc(Cl)c1`: the values for the growth inhibition in test [1] and in test [4] were 75% (active) and 95% (active), respectively. Also, the results for the inhibition in test [2] and in test [3] were 4% and -2%, respectively. Also, the outcome in test [5], in test [6], in test [7] and in test [8] was inactive.

Take `CC1(C)[C@H]2CC[C@@H](CNc3nc(NCCc4cnc[nH]4)nc(Nc4ccc5c(c4)OCO5)n3)[C@@H]1C2`: the growth inhibition was 88% (active) in test [1] and 101% (active) in test [4]. Besides, the results for the inhibition in test [2] and in test [3] were 3% and -4%, respectively. For the same compound, the outcome in test [5], in test [6], in test [7] and in test [8] was inactive.

As to `NC1CCN(Cc2ccc(-c3ccc(-c4nc5ccccc5[nH]4)s3)cc2)C1` (stereo not given), the values for the growth inhibition in test [1] and in test [4] were 99% (active) and 101% (active), respectively. The inhibition is 32% in test [2] and -6% in test [3]. For the same compound, the result in test [5], in test [6], in test [7] and in test [8] was inactive.

Consider `CCc1ccc2nc(-c3ccc(F)cc3)nc(SCC(=O)Nc3sc(C)c(C)c3C#N)c2c1`, for which the results for the growth inhibition in test [1] and in test [4] were 5% and 98% (active), respectively. Also, the results for the inhibition in test [2] and in test [3] were -15% and 1%, respectively. Moreover, the outcome in test [5], in test [6], in test [7] and in test [8] was inactive.

`COc1ccc(Cc2c(N)nc3nc(N)nc(N)c3c2C)cc1`: the values for the growth inhibition in test [1] and in test [4] were 3% and 94% (active), respectively. Besides, the inhibition in test [2] is 64% (active); in test [3] it was -8%. For the same compound, the result in test [5], in test [6], in test [7] and in test [8] was inactive.

Regarding `COc1cc(F)c2ncc(C#N)c(CCN3CCC(NCc4ccc5c(c4)OCCO5)CC3)c2c1`, the growth inhibition is 59% (active) in test [1] and 97% (active) in test [4]. Also, the values for the inhibition in test [2] and in test [3] were 5% and -7%, respectively. Further, the outcome in test [5], in test [6], in test [7] and in test [8] was inactive.
